# Some of the results follow. Values without a mark were called inactive. Calls of active or inactive are those of the source.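 The calls were made as follows, unless noted: active = mean inhibition across triplicate wells above the cutoff set by the earlier primary insulin-degrading enzyme screen (cut at about 16% in these data); inactive = the rest.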
# Tests used:
# [1] = biological target: Insulin-degrading enzyme (Homo sapiens) (UniProt P14735); assay: human IDE inhibitors in live cells, confirmation, fluorescence polarization, HEK cells, FAbetaB substrate (AID 435028); settings: FAbetaB cleavage, at 5.59 µM, active compounds read high;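 also: 0% = DMSO wells and 100% = 60 µM reference IDE inhibitor Ii1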
# Sequence of Insulin-degrading enzyme (Homo sapiens) (P14735 whole entry, looked up): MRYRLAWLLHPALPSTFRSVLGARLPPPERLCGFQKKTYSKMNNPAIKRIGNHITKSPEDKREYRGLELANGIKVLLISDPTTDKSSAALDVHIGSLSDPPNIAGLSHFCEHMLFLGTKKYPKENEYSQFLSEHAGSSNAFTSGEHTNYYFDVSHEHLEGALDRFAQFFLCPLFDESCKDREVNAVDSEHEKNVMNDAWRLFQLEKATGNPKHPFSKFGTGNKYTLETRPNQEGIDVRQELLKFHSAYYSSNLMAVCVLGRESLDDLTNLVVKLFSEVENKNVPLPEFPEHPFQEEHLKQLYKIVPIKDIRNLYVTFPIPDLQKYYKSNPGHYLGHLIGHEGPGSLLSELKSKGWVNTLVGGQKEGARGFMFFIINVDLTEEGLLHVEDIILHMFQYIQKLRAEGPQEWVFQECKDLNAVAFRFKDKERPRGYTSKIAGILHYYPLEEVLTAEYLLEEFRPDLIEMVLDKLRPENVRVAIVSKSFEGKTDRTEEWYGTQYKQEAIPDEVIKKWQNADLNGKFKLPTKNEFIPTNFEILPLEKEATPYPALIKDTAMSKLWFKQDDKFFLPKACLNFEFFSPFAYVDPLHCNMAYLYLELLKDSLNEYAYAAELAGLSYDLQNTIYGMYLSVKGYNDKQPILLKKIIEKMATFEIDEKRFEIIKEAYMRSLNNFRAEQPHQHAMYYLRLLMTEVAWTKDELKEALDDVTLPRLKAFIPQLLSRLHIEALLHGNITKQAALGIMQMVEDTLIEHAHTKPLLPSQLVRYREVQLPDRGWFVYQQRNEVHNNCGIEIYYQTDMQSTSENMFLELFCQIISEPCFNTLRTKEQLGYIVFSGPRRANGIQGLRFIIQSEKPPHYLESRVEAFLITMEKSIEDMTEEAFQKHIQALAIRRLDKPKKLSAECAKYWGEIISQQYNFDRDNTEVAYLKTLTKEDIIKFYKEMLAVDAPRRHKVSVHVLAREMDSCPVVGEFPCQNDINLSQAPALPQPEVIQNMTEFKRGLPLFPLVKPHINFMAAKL
# [2] = cytotoxicity in HEK cells, cytotoxicity control for IDE inhibitor project, cell-based, luminescence (AID 449730; in the data active = inhibition above about 22%;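 also: 0% = vehicle wells and 100% = reference cytotoxic drug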); settings: HEK293 cytotoxicity, ATP luminescence; at 5.59 µM; active compounds read high
SMILES,inhibition [1],inhibition [2]
CCCc1nc(SCC(=O)Nc2ccc(S(=O)(=O)N(C)C)cc2)c2ccccc2n1,6.74%,21.9%
CCC(=C/c1sc2ccc3ccccc3c2[n+]1C)/C=C1\Sc2ccc3ccccc3c2N1C,13.4%,110% (active)
CCCCc1cc(=O)oc2c(C)c(OCC(=O)N3CCC(C(N)=O)CC3)ccc12,8.74%,11.7%
O=C(Oc1c(-c2ccco2)oc2ccccc2c1=O)c1cccnc1,93% (active),8.69%
Oc1ccc(-c2onc3ccc(Cl)cc23)cc1,101% (active),12.7%
O=C(Nc1ccc(Sc2ccc(Br)cc2)cc1)c1ccco1,14.3%,20.9%
CCN(CC)c1ccc2cc(C(N)=O)/c(=N\NC(=O)c3ccncc3)oc2c1,85.5% (active),28.8% (active)
CC(C(=O)c1ccc(-c2ccccc2)cc1)[n+]1cccc(Br)c1 (stereo unspecified),16.4% (active),14.3%
